Several values for one entry are separate records, joined by “and”; a condition that tells them apart may be missing. Equal values may be shown once. Activity calls are given as the source filed them.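 How the source made its calls, unless noted: active means inhibition at or above 50% relative to wild type and mutant plate controls; inactive means inhibition below 50%.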 Residues, ends and D or L forms follow the SMILES beside them.
Legend:
[1] = inhibitors of TNFa-induced NFkB p65 translocation, primary screen, imaging, HUVEC, MLSMR starter and 10KST1 sets (AID 438;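 active means inhibition above 20% together with a positive visual image hit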;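 further: compound added about 3h40 before a 20 min TNFalpha stimulation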;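 on inhibition: signal is the nuclear over cytoplasmic p65 intensity ratio per well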); conditions: HUVEC TNFa-induced p65 nuclear translocation; cell count: measured here: nuclei count (cytotoxicity indicator), at 2.08 µM unless noted; inhibition: at 2 µM, stronger effect = higher value unless noted
[2] = endothelial E-selectin expression blockers – imaging, HUVEC, immunofluorescence, MLSMR starter and 10KST1 sets, primary screen (AID 487;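 active means visually confirmed hit in the image check and inhibition above 20%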;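 on inhibition: signal is fraction of cell area covered by stained E-selectin grains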;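 on nuclei count: 100% = median nuclei count of all wells on the same plate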); conditions: HUVEC TNFalpha-induced E-selectin immunofluorescence imaging, at 2 µM; inhibition: stronger effect = higher value; nuclei count: measured here: cell number, toxicity
[3] = Primary imaging screen for DUSP6 inhibitors that restore phospho-Erk in transfected HeLa cells, chemical complementation (AID 609;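 active means compounds giving at least 50% inhibition in the cell-based MKP-3 phosphatase rescue imaging test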;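 on inhibition: phospho-Erk level distribution per well compared with pooled transfected vehicle control wells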); conditions: HeLa MKP-3 transfected, phospho-Erk imaging KS statistic, at 10 µM
[4] = target: Dual specificity protein phosphatase 6 (Homo sapiens) (UniProt Q16828); assay: as above; conditions: HeLa MKP-3 transfected, phospho-Erk imaging KS statistic, at 10 µM, stronger effect = higher value
[5] = target: Voltage-gated potassium channel subunit beta-2 (Rattus norvegicus) (UniProt P62483); assay: inhibitors of rat Kvbeta2 reductase activity – biochemical, NADPH fluorescence, primary screen (AID 622;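 active means fluorescence slope higher than the sample average by over 3 SD, cut at about -0.22 in these data, passing the limit was not always enough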;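 further: slope of raw intensity against log time taken from 70 to 1610 s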); conditions: recombinant KvBeta, 4-cyanobenzaldehyde reduction, at 10 µM, stronger effect = higher value
[6] = target: Voltage-gated potassium channel subunit beta-2 (Rattus norvegicus) (UniProt P62483); assay: enhancers of rat Kvbeta2 NADPH turnover – biochemical, NADPH fluorescence, primary screen (AID 623;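 active means NADPH fluorescence slope more negative than the mean of all samples by about 3 SD, 99.7% confidence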;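 further: fluorescence intensity change per second fitted from 20 to 320 s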); conditions: Recombinant KvBeta, NADPH fluorescence decrease slope, 10 min; at 10 µM; stronger effect = lower value
[7] = target: Alpha-2C adrenergic receptor (Homo sapiens) (UniProt P18825); assay: compounds altering alpha2C-coupled GIRK flux – cell-based, HEK293 alpha2C/GIRK1/2, thallium flux, primary screen (AID 624;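 active means fluorescence slope after compound addition differing from the mean of all screened samples at 99.7% confidence, in either direction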;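 further: slope of fluorescence ratio to pre-addition baseline per second over 15 to 24 s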); conditions: thallium flux BTC fluorescence, at 10 µM, actives lie on both sides
[8] = inhibitors of larval lipid processing in zebrafish, primary screen, whole organism, PED6 fluorescence, gall bladder and intestine (AID 686;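 active means a full or partial loss of lipid-probe fluorescence in the fish gall bladder, intestine or both, judged by eye; inactive means no fluorescence loss, or compound toxic to the fish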;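 further: larvae 5 to 7 days old with five fish per well; signal comes from phospholipase A2 cleavage of quenched PED6 carried via bile; overnight exposure to compound and PED6 before scoring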); conditions: Zebrafish larvae PED6 lipid processing, fluorescence scoring
[9] = loss of swimming-algae plug formation – whole organism, Chlamydomonas reinhardtii, WT vs cilia-less mutant, absorbance, 96-well, primary screen (AID 463189); conditions: Chlamydomonas reinhardtii gravitaxis, OD600 absorbance, 2 days; at 10 µM; stronger effect = higher value;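 further: 0% = wild type cc124 cells in DMSO and 100% = ciliumless bld1 mutant cells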
[10] = blockers of RIG-like receptor reporter activation – cell-based, Sendai virus stimulus, luciferase, 10K MLSCN set, TLR/RLR signaling modifier project, primary screen (AID 602276;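 active means inhibition at or above 50% at 10 µM; inactive means inhibition below 50%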;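 further: firefly luciferase from ISG56 promoter only with Renilla not read in this screen; 0% = Sendai virus plus DMSO and 100% = medium plus DMSO without virus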); conditions: HEK293 RL24 IRF3 luciferase reporter, at 10 µM, stronger effect = higher value
[11] = TLR3 IRF3 reporter activation blockers – cell-based, poly I:C stimulus, luciferase, 10K MLSCN set, primary screen (AID 602277;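 active means inhibition of the reporter signal at or above 50%; inactive means inhibition below 50%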); conditions: HEK293-TLR3 RL24 IRF3 luciferase reporter, at 10 µM, stronger effect = higher value
[12] = reduction of polyQ htt aggregates in cells – imaging, exon1htt(103Q)mCFP cells, high-content imaging, primary screen (AID 483;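 active means visual image review flags a hit and inhibition of aggregation exceeds 20%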;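 further: compound exposure lasted 3 days before fixation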;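 on nuclei count: percent of the per-plate median nuclei count of sample wells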); conditions: exon1htt(103Q)mCFP cell line, aggregate imaging, at 2 µM; inhibition of aggregation: stronger effect = higher value; nuclei count: measured here: cell count, toxicity
[13] = measured here: cell density z-score
[14] = measured here: nuclear c-Myc green intensity z-score
[15] = measured here: nuclear pErk red intensity z-score, stronger effect = higher value

Chain of Alpha-2C adrenergic receptor (Homo sapiens) (P18825 whole entry, looked up): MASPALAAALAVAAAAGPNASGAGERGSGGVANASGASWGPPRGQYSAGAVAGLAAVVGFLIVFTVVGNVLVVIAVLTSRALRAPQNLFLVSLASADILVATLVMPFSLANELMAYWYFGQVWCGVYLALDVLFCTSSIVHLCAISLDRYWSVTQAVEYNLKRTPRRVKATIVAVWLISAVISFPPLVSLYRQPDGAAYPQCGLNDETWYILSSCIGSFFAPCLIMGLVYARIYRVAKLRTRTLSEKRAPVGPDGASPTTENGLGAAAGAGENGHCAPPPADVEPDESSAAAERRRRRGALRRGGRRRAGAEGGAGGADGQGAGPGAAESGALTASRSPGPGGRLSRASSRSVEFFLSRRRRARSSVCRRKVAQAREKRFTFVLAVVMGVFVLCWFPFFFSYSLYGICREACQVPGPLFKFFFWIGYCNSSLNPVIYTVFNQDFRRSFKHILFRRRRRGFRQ
Chain of Voltage-gated potassium channel subunit beta-2 (Rattus norvegicus) (P62483 whole entry, looked up): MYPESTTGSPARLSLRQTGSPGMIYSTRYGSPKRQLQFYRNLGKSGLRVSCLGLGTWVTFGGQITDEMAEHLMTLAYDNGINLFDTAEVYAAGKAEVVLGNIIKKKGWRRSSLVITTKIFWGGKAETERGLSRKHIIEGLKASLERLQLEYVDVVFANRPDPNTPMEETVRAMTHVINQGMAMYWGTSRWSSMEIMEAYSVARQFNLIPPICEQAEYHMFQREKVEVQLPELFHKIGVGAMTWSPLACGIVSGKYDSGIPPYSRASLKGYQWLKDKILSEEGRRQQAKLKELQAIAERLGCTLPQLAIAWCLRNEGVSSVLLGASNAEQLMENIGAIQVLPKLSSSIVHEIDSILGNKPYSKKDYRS
Chain of Dual specificity protein phosphatase 6 (Homo sapiens) (Q16828 whole entry, looked up): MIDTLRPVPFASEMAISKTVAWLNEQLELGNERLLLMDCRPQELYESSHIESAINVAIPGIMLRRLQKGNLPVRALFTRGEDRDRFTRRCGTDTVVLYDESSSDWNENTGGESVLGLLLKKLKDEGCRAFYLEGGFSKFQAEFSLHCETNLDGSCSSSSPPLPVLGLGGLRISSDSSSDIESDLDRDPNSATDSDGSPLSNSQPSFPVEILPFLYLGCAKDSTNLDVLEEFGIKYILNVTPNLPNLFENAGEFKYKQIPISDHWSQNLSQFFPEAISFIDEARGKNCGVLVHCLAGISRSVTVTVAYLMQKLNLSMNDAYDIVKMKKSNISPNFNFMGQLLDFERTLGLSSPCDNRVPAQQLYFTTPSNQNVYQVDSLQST

SMILES	cell count [1]	inhibition [1]	inhibition [2]	nuclei count [2]	z-score [3, 13]	z-score [3, 14]	z-score [3, 15]	inhibition [4]	fluorescence slope [5]	NADPH fluorescence slope [6]	slope [7]	outcome [8]	inhibition [9]	z-score ([3]; measured here: cell density z-score, cells stimulated with TPA for 15 min)	z-score ([3]; measured here: nuclear c-Myc green intensity z-score, cells stimulated with TPA for 15 min)	z-score ([3]; measured here: nuclear pErk red intensity z-score, stronger effect = higher value, cells stimulated with TPA for 15 min)	inhibition [10]	inhibition [11]	inhibition of aggregation [12]	nuclei count [12]
CC1(C)CC(=O)C(C=NCCN2CCN(C(=O)Cc3ccc(F)cc3)CC2)=C(O)C1	580	5.6% (inactive)	-57.7% (inactive)	140%	0.866	1.58	-0.927	17.8% (inactive)	-0.481 (inactive)	-3.6e-05 (inactive)	0.00584 (inactive)	inactive	-8.15% (inactive)							
Clc1ccc(COC(Cn2ccnc2)c2ccc(Cl)cc2Cl)c(Cl)c1 (stereo not given)	692	-0.4% [at 2 µM, stronger effect = higher value, 0% TNFa-plus-vehicle, 100% no-TNFa wells] (inactive)	-73.1% (inactive)	144%				31.1% [cells stimulated with TPA for 15 min] (inactive)	-0.515 (inactive)	-3.4e-05 (inactive)	0.00694 (inactive)	inactive; toxic [screened at 20 µM (by protocol)]	36.1% (inactive)	-0.0883	1.51	-0.416	15.4% (inactive)	32.2% (inactive)		
COP(=O)(OC)C(O)C(Cl)(Cl)Cl (stereo not given)	659	4.7% (inactive)	-58.1% (inactive)	126%	-0.465	1.59	0.972	23.4% (inactive)	-0.462 (inactive)	-6e-05 (inactive)	0.00473 (inactive)	inactive	12.4% (inactive)				17.5% (inactive)	39.8% (inactive)	-21.7% (inactive)	104%
CCCCCCn1c(O)c(C=NCCCn2ccnc2)c(=O)[nH]c1=O	654	-20.1% (inactive)	13.9% (inactive)	134%	1.42	-1.88	-0.817	2.71% (inactive)	-0.5 (inactive)	-2e-06 (inactive)	0.0065 (inactive)	inactive	13.6% (inactive)							
CNCC(O)c1ccc(O)cc1 (stereo not given)	624	3.3% (inactive)	-43.9% (inactive)	118%	-0.968	-0.213	1.33	-0.828% (inactive)	-0.493 (inactive)	1.3e-05 (inactive)	0.00558 (inactive)	inactive	-0.226% (inactive) and -8.32% (inactive)				14.9% (inactive)	28.2% (inactive)	4.2% (inactive)	102%
c1ccc(Cn2ccnc2)cc1	630	3.1% (inactive)	-120% (inactive)	130%	1.25	-0.35	1.06	8% (inactive)	-0.486 (inactive)	3.7e-06 (inactive)	0.00411 (inactive)	inactive	-7.16% (inactive)				20.5% (inactive)	27.2% (inactive)	16.2% (inactive)	94.6%
COc1ccc(C(=O)N2CCCC2=O)cc1	667	2.2% (inactive)	-40.5% (inactive)	108%	0.0379	-0.632	1.58	19% (inactive)	-0.52 (inactive)	-4.5e-05 (inactive)	0.00436 (inactive)	inactive	6.16% (inactive) and 14.6% (inactive)				13.2% (inactive)	20.9% (inactive)	11.2% (inactive)	104%
CN(C)[C@@H]1C(=O)C(C(N)=O)=C(O)[C@@]2(O)C(=O)C3=C(O)c4c(O)ccc(Cl)c4[C@@](C)(O)C3C[C@@H]12 (stereo not given in full)	634	-1.6% (inactive)	-43.7% (inactive)	123%	-1.02	0.954	-0.997	21.2% (inactive)	-0.468 (inactive)	-6.5e-07 (inactive)	0.00588 (inactive)	inactive	51.9% (active)				23% (inactive)	44.9% (inactive)	76.3% (active)	102%
C[N+]1(C)CCN(c2ccccc2)CC1	637	-3.4% (inactive)	-66.8% (inactive)	118%	1.65	-1.1	-0.542	19% (inactive)	-0.439 (inactive)	-4.1e-05 (inactive)	0.00481 (inactive)	inactive	7.37% (inactive) and 14.5% (inactive)				0.511% (inactive)	51.8% (active)	-27% (inactive)	102%
CC(C)C[C@H](NC(=O)[C@@H]1CCCN1C(=O)[C@@H](N)Cc1ccc(O)cc1)C(=O)NCC(N)=O (H-YPLG-NH2)	621	-3.8% (inactive)	-65.3% (inactive)	104%	-0.734	-0.49	-1.27	1.48% (inactive)	-0.471 (inactive)	-6.7e-05 (inactive)	0.00565 (inactive)	inactive	-9.78% (inactive)				2.09% (inactive)	31.8% (inactive)	-9.8% (inactive)	103%

Source: PubChem BioAssay
